Test results reported in PubChem BioAssay (Tox21).
Where “and” joins values, the source holds several entries; their conditions need not be identical. Identical values can stand only once. Inconclusive results are not listed. Where a call stands in place of a potency, no number is given. A structure can be active in one record and inactive in another. Calls of active or inactive are those of the source. Unless noted, the call rests on the fitted dose curve; in most records, active means well fitted curve in the direction sought with a large enough effect in the repeat runs; inconclusive means weak or mixed curves; inactive means no such curve, though single readings can be large; an effect the other way counts as inactive or inconclusive.

Key:
[1] = qHTS assay to identify small molecule agonists of the RXR signaling pathway - cell viability counter screen (AID 1159529); further: nearly all actives have a fitted effect of over 50% in size; further: potency means the concentration at half of the fitted maximal effect
Procedure, shortened: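 RXR-alpha-UAS-bla HEK 293T cells in medium with 2% charcoal-stripped FBS were pre-incubated 5 hr, then compound-treated 16 hr at 37 C. Viability was read by CellTiter-Glo luminescence in the same wells as the beta-lactamase assay, with tetraoctyl ammonium bromide as positive control.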

[2] = qHTS assay to identify small molecule antagonists of the retinoid acid receptor (RAR) signaling pathway - cell viability counter screen (AID 1159551); further: nearly all actives have a fitted effect of over 35% in size; further: potency means the concentration at half of the fitted maximal effect
Procedure, shortened: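 C3RL4 RARE-luciferase cells, 1,000/well, incubated overnight, then dosed with compound plus 1 uM retinol (final). After 6 hr at 37 C, viability read by CellTiter-Glo ATP luminescence following 30 min at room temperature.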

[3] = qHTS assay to identify small molecule antagonists of the retinoic acid receptor (RAR) signaling pathway (AID 1159552; further: nearly all actives have a fitted effect of over 50% in size; further: potency means the concentration at half of the fitted maximal effect)
Procedure, shortened: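 Retinol signaling pathway inhibitors screened in C3RL4 RARE-luciferase reporter cells seeded overnight at 37 C, then compounds added with 1 uM (final) retinol as pathway substrate. After 6 hr at 37 C, luciferase luminescence read after 30 min at room temperature.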

[4] = qHTS assay to identify small molecule agonists of the retinoic acid receptor (RAR) signaling pathway (AID 1159553); further: potency means the concentration at half of the fitted maximal effect
Procedure, shortened: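 C3RL4 RARE-luciferase cells were seeded at 1,000/well and grown overnight at 37 C, then exposed to compounds for 6 hr at 37 C, 5% CO2. Luciferase reagent was added and luminescence was read after 30 min at room temperature.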

[5] = qHTS assay to identify small molecule antagonists of the estrogen related receptor (ERR) signaling pathway from Tox21 library - cell viability counter screen (AID 1224834); further: nearly all actives have a fitted effect of over 30% in size; further: potency means the concentration at half of the fitted maximal effect
Procedure, shortened: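 ERR reporter cells, 2,000 per well, rested 6 h, then exposed to compound in DMSO for 17.5 hours at 37 C. Viability read as fluorescence after 30 min with CellTiter-Fluor.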

[6] = target: Luciferin 4-monooxygenase (Photinus pyralis) (UniProt P08659); assay: qHTS assay to identify small molecule inhibitors of firefly luciferase (AID 1224835); further: nearly all actives have a fitted effect of over 25% in size; further: potency means the concentration at half of the fitted maximal effect
Procedure, shortened: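 Quantitative HTS format; KM concentrations of both substrates. Purified P. pyralis FLuc activity quantified from luminescence images.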

[7] = qHTS assay to identify small molecule agonists of the constitutive androstane receptor (CAR) signaling pathway - cell viability counter screen (AID 1224836); further: nearly all actives have a fitted effect of over 45% in size; further: potency means the concentration at half of the fitted maximal effect
Procedure, shortened: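 HepG2 cells stably carrying hCAR and a CYP2B6-2.2kb reporter; 15-concentration compounds plus PK11195 (final 0.75 uM), 23 hr at 37 C/5% CO2. Viability read by CellTiter-Fluor fluorescence.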

[8] = qHTS assay to identify small molecule antagonists of the constitutive androstane receptor (CAR) signaling pathway - cell viability counter screen (AID 1224837); further: nearly all actives have a fitted effect of over 45% in size; further: potency means the concentration at half of the fitted maximal effect
Procedure, shortened: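 HepG2 cells stably carrying hCAR and CYP2B6-2.2kb reporter, stimulated with 50 nM CITCO and compounds at 15 concentrations for 23 h at 37 C. Viability measured by CellTiter-Fluor fluorescence.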

[9] = target: Nuclear receptor subfamily 1 group I member 3 (Homo sapiens) (UniProt Q14994); assay: qHTS assay to identify small molecule antagonists of the constitutive androstane receptor (CAR) signaling pathway (AID 1224838); further: nearly all actives have a fitted effect of over 40% in size; further: potency means the concentration at half of the fitted maximal effect
Procedure, shortened: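 HepG2 cells stably carrying hCAR and a CYP2B6-2.2kb luciferase reporter, seeded 4 hrs before compound (15 concentrations). Stimulated with 50 nM CITCO for 24 hr at 37 C. ONE-Glo luminescence read after 30 min at room temperature.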

[10] = qHTS assay to identify small molecule antagonists of the estrogen related receptor signaling pathway with the pleiotropic PPARgamma coactivator (PGC) from Tox21 10K library - cell viability counter screen (AID 1224840; active means well fitted cell-killing curve with a large enough effect in the repeat runs, not every such curve was filed as active; further: nearly all actives have a fitted effect of over 40% in size; further: potency means the concentration at half of the fitted maximal effect)
Procedure, shortened: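 PGC/ERR cells (2,000/well) plated 6 h, then compound-treated for 17.5 h at 37 C. Viability measured by CellTiter-Fluor fluorescence after 30 min at 37 C, multiplexed with the pathway assay.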

[11] = qHTS assay to identify small molecule antagonists of the estrogen related receptor signaling pathway with the pleiotropic PPARgamma coactivator (PGC) from Tox21 10K library (AID 1224841; call rule not given here; further: actives are mostly falling curves and most rising ones were filed inactive; nearly all actives have a fitted effect of over 50% in size; further: potency means the concentration at half of the fitted maximal effect)
Procedure, shortened: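 PGC/ERR cell line, 2,000 cells/well, pre-incubated 6 hours at 37 C, then exposed to compounds for 18 hours at 37 C; luciferase read with One-Glo luminescence after 30 min at room temperature.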

[12] = qHTS assay to identify small molecule agonists of the estrogen related receptor signaling pathway with the pleiotropic PPARgamma coactivator (PGC) from Tox21 10K library (AID 1224842); further: nearly all actives have a fitted effect of over 15% in size; further: potency means the concentration at half of the fitted maximal effect
Procedure, shortened: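 PGC/ERR reporter cells (NTP line) were seeded 2,000 per well, rested 6 h at 37 C/5% CO2, then pin-dosed with compounds in DMSO for 18 h at 37 C; luciferase read by One-Glo luminescence after 30 min at room temperature.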

[13] = target: Thyrotropin receptor (Homo sapiens) (UniProt P16473); assay: qHTS assay to identify small molecule agonists of the thyroid stimulating hormone receptor (TSHR) signaling pathway (AID 1224843; calls by dose curve; further: nearly all actives have a fitted effect of over 45% in size; further: potency means the concentration at half of the fitted maximal effect)
Procedure, shortened: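 TSHR-expressing HEK293 cells (800 per well) were exposed to compounds for 30 min at room temperature. cAMP was then detected by HTRF competition with cAMP-d2 and anti-cAMP cryptate, read after 1 h at room temperature. Fifteen concentrations, triplicate.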

[14] = qHTS assay to identify small molecule antagonists of the estrogen related receptor signaling pathway with the pleiotropic PPARgamma coactivator (PGC) cell viability counter screen (AID 1224822; further: potency means the concentration at half of the fitted maximal effect)
Procedure, shortened: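 PGC/ERR cells rested 6 h, then compound-treated 17.5 h at 37 C. CellTiter-Fluor added for 30 min at 37 C, viability measured by fluorescence intensity.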

[15] = target: Nuclear receptor subfamily 1 group I member 3 (Homo sapiens) (UniProt Q14994); assay: qHTS assay to identify small molecule agonists of the constitutive androstane receptor (CAR) signaling pathway (AID 1224839); further: nearly all actives have a fitted effect of over 15% in size; further: potency means the concentration at half of the fitted maximal effect
Procedure, shortened: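 HepG2 cells stably co-transfected with hCAR and a CYP2B6-2.2kb luciferase reporter; compounds at 15 concentrations with 0.75 uM PK11195 present. After 24 hr at 37 C, luciferase read by ONE-Glo luminescence.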

[16] = qHTS assay to identify small molecule antagonists of the estrogen related receptor (ERR) signaling pathway - cell viability counter screen (AID 1224818); further: series mostly up to about 46 µM
Procedure, shortened: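 ERR cells, 2,000 per well, compound added after 6 h and incubated 17.5 h at 37 C. Viability read by CellTiter-Fluor fluorescence after a further 30 min at 37 C.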

Sequence of Thyrotropin receptor (Homo sapiens) (P16473 whole entry, looked up): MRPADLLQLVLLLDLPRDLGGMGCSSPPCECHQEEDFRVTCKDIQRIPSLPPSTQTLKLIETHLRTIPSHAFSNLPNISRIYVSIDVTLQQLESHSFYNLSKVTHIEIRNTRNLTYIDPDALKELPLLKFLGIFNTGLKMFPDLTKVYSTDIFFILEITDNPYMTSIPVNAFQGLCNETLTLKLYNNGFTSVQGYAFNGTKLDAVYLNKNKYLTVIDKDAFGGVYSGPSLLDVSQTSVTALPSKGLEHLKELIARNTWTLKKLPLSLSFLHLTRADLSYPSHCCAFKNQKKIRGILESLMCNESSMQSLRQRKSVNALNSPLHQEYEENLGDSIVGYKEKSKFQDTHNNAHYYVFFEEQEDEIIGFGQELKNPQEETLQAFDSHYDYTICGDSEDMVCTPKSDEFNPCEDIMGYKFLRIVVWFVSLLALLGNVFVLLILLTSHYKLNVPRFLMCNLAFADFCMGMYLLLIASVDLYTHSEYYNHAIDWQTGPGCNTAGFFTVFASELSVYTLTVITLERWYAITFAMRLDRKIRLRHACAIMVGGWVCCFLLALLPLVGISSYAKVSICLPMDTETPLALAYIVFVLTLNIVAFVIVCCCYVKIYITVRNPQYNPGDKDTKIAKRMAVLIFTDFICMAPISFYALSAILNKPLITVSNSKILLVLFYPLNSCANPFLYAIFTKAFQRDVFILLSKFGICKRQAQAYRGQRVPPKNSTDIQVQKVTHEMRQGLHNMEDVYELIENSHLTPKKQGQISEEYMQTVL
Sequence of Luciferin 4-monooxygenase (Photinus pyralis) (P08659 whole entry, looked up): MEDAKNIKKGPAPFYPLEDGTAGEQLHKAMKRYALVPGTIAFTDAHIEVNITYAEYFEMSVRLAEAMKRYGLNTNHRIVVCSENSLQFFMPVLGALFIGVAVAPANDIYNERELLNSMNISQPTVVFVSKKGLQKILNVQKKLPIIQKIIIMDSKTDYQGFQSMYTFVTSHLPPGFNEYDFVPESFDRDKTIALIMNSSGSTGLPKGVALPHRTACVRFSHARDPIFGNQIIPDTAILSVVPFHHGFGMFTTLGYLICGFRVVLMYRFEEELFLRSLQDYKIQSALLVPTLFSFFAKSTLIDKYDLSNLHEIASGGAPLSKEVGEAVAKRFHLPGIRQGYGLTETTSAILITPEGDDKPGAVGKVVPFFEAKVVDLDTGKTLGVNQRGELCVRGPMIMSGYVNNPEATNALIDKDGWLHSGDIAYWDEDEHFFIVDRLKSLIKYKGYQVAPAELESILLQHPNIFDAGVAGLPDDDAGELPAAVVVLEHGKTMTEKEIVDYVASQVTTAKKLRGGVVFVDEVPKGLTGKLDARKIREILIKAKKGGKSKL
Sequence of Nuclear receptor subfamily 1 group I member 3 (Homo sapiens) (Q14994 whole entry, looked up): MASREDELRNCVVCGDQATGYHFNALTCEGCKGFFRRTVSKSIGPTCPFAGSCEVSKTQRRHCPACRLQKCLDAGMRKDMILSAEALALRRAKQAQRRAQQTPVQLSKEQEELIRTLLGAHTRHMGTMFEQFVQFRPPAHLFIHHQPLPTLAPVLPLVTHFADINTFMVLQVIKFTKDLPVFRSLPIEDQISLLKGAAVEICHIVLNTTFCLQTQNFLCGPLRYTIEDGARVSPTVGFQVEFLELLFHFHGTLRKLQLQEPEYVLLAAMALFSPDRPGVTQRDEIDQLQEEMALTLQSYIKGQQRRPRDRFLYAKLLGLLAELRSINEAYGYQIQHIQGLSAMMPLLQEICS

SMILES: COP(=O)(OC)C(O)C(Cl)(Cl)Cl (stereo not given)
- Potency [1]: inactive
- Potency [2]: inactive
- Potency [3]: inactive
- Potency [4]: inactive
- Potency [5]: inactive
- Potency [6]: inactive
- Potency [7]: inactive
- Potency [8]: inactive
- Potency [9]: inactive
- Potency [10]: inactive
- Potency [11]: 24.6 µM (active) and inactive
- Potency [12]: inactive
- Potency [13]: inactive

SMILES: CC[n+]1ccccc1
- Potency [1]: inactive
- Potency [2]: inactive and 54 µM (active)
- Potency [4]: inactive
- Potency [5]: inactive and 30.4 µM (active)
- Potency [6]: inactive
- Potency [7]: inactive
- Potency [8]: inactive
- Potency [10]: inactive
- Potency [13]: inactive

SMILES: Oc1cccc2cccnc12
- Potency [1]: 780 nM (active) and 692 nM (active) and inactive
- Potency [2]: inactive and 7.7 µM (active)
- Potency [14]: 0.727 µM (active)
- Potency [5]: 2.74 µM (active) and 2.43 µM (active) and inactive
- Potency [9]: 1.38 µM (active) and 770 nM (active) and inactive
- Potency [10]: 2.43 µM (active) and inactive

SMILES: CCOP(=S)(OCC)Oc1ccc2c(C)c(Cl)c(=O)oc2c1
- Potency [1]: inactive
- Potency [2]: inactive
- Potency [3]: inactive
- Potency [4]: inactive and 11.9 µM (active)
- Potency [5]: inactive
- Potency [6]: inactive and 15.5 µM (active)
- Potency [7]: inactive
- Potency [8]: inactive
- Potency [9]: inactive
- Potency [15]: 31 µM (active) and 27.3 µM (active) and 29.8 µM (active)
- Potency [10]: inactive
- Potency [11]: inactive
- Potency [12]: inactive and 11.9 µM (active)
- Potency [13]: inactive

SMILES: Cc1cc(-c2ccc(N)c(C)c2)ccc1N
- Potency [1]: inactive
- Potency [2]: inactive
- Potency [3]: inactive
- Potency [4]: 15.1 µM (active)
- Potency [5]: inactive
- Potency [6]: 36 µM (active) and 56.2 µM (active) and 63.3 µM (active)
- Potency [7]: inactive
- Potency [8]: inactive
- Potency [9]: inactive
- Potency [15]: 12.2 µM (active)
- Potency [10]: inactive
- Potency [13]: 1.35 µM (active)

SMILES: C1CCC(NC2CCCCC2)CC1
- Potency [1]: inactive
- Potency [2]: inactive
- Potency [3]: inactive
- Potency [4]: inactive
- Potency [5]: inactive
- Potency [6]: inactive
- Potency [7]: inactive
- Potency [8]: inactive
- Potency [9]: inactive
- Potency [15]: inactive
- Potency [10]: inactive
- Potency [13]: inactive

SMILES: Nc1ccc(Cl)cc1
- Potency [1]: inactive
- Potency [2]: inactive
- outcome [16]: inactive
- Potency [14]: inactive
- Potency [6]: inactive
- Potency [7]: inactive
- Potency [8]: inactive
- Potency [9]: inactive
- Potency [15]: inactive
- Potency [10]: inactive
- Potency [13]: inactive

SMILES: O=C(O)C(Cl)(Cl)Cl
- Potency [1]: inactive
- Potency [2]: inactive
- Potency [3]: inactive
- Potency [4]: inactive
- Potency [5]: inactive
- Potency [6]: inactive
- Potency [7]: inactive
- Potency [8]: inactive
- Potency [9]: inactive
- Potency [15]: inactive
- Potency [10]: inactive
- Potency [13]: inactive

SMILES: COc1ccccc1N
- Potency [1]: inactive
- Potency [2]: inactive
- Potency [3]: inactive
- Potency [4]: inactive
- Potency [5]: inactive
- Potency [6]: inactive
- Potency [7]: inactive
- Potency [8]: inactive
- Potency [10]: inactive
- Potency [11]: inactive
- Potency [12]: inactive

SMILES: CC(=O)[O][Hg][c]1ccccc1
- Potency [1]: 1.72 µM (active) and 1.95 µM (active) and 2.39 µM (active)
- Potency [2]: 5.4 µM (active) and 13.7 µM (active) and 16.8 µM (active)
- Potency [3]: 1.92 µM (active) and 1.54 µM (active) and 2.11 µM (active)
- Potency [5]: 2.41 µM (active) and 3.86 µM (active) and 7.5 µM (active)
- Potency [6]: 1.25 µM (active) and 3.99 µM (active) and 2.75 µM (active)
- Potency [7]: 2.41 µM (active) and 4.33 µM (active) and 5.96 µM (active)
- Potency [8]: 2.71 µM (active) and 4.33 µM (active) and 5.31 µM (active)
- Potency [9]: 2.41 µM (active) and 4.33 µM (active) and 5.31 µM (active)
- Potency [15]: inactive
- Potency [10]: 1.92 µM (active) and 2.43 µM (active) and 6.68 µM (active)
- Potency [11]: 2.71 µM (active) and 4.86 µM (active) and 9.44 µM (active)
- Potency [12]: inactive
- Potency [13]: 2.71 µM (active) and 770 nM (active) and 9.44 µM (active)

SMILES: Oc1ccccc1-c1ccccc1
- Potency [1]: inactive
- Potency [2]: inactive
- Potency [5]: inactive
- Potency [6]: inactive
- Potency [7]: inactive
- Potency [8]: inactive
- Potency [9]: inactive
- Potency [15]: inactive and 35.2 µM (active)
- Potency [10]: inactive

SMILES: Nc1ccc(-c2ccc(N)cc2)cc1
- Potency [1]: inactive
- Potency [2]: inactive
- Potency [3]: inactive
- Potency [4]: inactive
- Potency [5]: inactive
- Potency [6]: 78.7 µM (active) and 28.1 µM (active)
- Potency [7]: inactive
- Potency [8]: inactive
- Potency [9]: inactive
- Potency [15]: 53.9 µM (active) and inactive and 21.7 µM (active)
- Potency [10]: inactive
- Potency [13]: inactive

SMILES: CCC(=O)C(CC(C)N(C)C)(c1ccccc1)c1ccccc1 (stereo not given)
- Potency [1]: 43.8 µM (active)
- Potency [2]: inactive
- Potency [3]: inactive
- Potency [4]: inactive
- Potency [5]: inactive
- Potency [7]: inactive
- Potency [8]: inactive
- Potency [9]: inactive
- Potency [15]: inactive
- Potency [10]: inactive
- Potency [13]: inactive
